Source: PubChem BioAssay
IL-1B inflam inh – inhibitors of inflammasome signaling (IL-1 beta secretion); THP-1 LPS/ATP IL-1B secretion, AlphaLISA, 16 h; stronger effect = lower value; activity change, % at 57.5 µM; 360,000 compounds, 4.7% hits; AID 743279; in the data active means activity change below about -50%; inconclusive means mostly about -30% to -49%
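THP-1 cells pretreated 1 hr with compounds (up to 57.5 uM final), then stimulated with LPS (250 ng/mL final) plus ATP (1.25 mM final); secreted IL-1B measured by AlphaLISA after 16 hr, decreased signal indicating inhibition.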
HT1080 IDH1KD tx – toxicity to HT-1080 IDH1 knockdown cells (counter line). HT-1080 IDH1 knockdown viability, ATP luminescence, 48 h. Potency, µM (titrated, usually from 46.1 µM), most hits filed as cytotoxic. 360,000 compounds, 2% hits
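Viability of IDH1-knockdown HT-1080 fibrosarcoma cells was assessed by CellTiter-Glo after 48 h at 37 °C with titrated compound; concentration-effect curves were classified by fit quality and response size.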
ELG1 DNA repair – ELG1-dependent DNA repair inhibition; HEK293T ELG1-luciferase reporter, luminescence, 16 h; DNA damage induced by 5-fluorouridine; Potency, µM (highest dose often 46.1 µM), hits mostly inhibitors; 330,000 compounds, 2.3% hits; further: nearly all actives have a fitted effect of over 55% in size
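DMSO vehicle served as the neutral condition. Each well held 2,000 cells given 5-fluorouridine plus compound; after 16 hr at 37 °C/5% CO2, ONE-Glo was added and luciferase measured 30 min later.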
HT1080-NT tox – kills 2HG-producing HT-1080-NT fibrosarcoma cells | HT-1080-NT fibrosarcoma viability, CellTiter-Glo ATP luminescence, 48 h | Potency, µM (top dose mostly 46.1 µM), hits mostly cytotoxic | 360,000 compounds, 1.6% hits | AID 686970;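 further: NT is the 2HG producing partner of a matched IDH1 knockdown line; nearly all actives have a fitted effect of over 55% in size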
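750 cells/well, RPMI + 5% FBS; 2 h settle, compound pin-transfer, 48 h at 37 degrees C. CellTiter-Glo 10 min RT, luminescence. Normalized to DMSO and media-only wells.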
TDP1 cell noCPT – qHTS for Inhibitors of human tyrosyl-DNA phosphodiesterase 1 (TDP1): qHTS in cells in absence of CPT. DT40 Tdp1-/- hTDP1 cells, no CPT, ATP luminescence, 48 h. Potency, µM (doses to about 46.2 µM), usual class: inhibitors. 420,000 compounds, 15% hits. AID 686978, 2013; further: nearly all actives have a fitted effect of over 55% in size
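Stably hTDP1-transfected Tdp1-null chicken DT40 cells were treated with library compounds minus camptothecin and grown for at least 48 hr at 37 °C, after which cellular ATP was quantified by luminescence.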
DT40 TDP1 CPT – growth inhibition of DT40 Tdp1-/-;hTDP1 cells with camptothecin (screen for TDP1 inhibitors) | Potency, µM (top dose mostly 46.2 µM), most hits filed as inhibitors | chicken DT40 Tdp1-/-;hTDP1 cells + 20 nM CPT, ATP luminescence, 48 h | 420,000 compounds, 12% hits; further: nearly all actives have a fitted effect of over 55% in size
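Cell growth measured by CellTiter-Glo luminescence after a minimum 48 h, 37 C compound exposure with 20 nM CPT in Tdp1-knockout DT40 cells stably expressing hTDP1, seeded 400/well; qHTS titration format.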
Each line names hits and unclear results; the compound was inactive in the other large screens; ! = not confirmed by another sample. An excerpt weighted towards active compounds, which were near 19% of everything screened. Unless noted, the call rests on the fitted dose curve; in most records, active means well fitted curve in the direction sought with a large enough effect; inconclusive means small, poorly fitted or top-dose-only effect, or another doubt; inactive means no such curve, though single readings can be large; an effect the other way counts as inactive or inconclusive.

Cc1ccc(NC(=O)CSc2nc3cc(C(=O)NCC4CCCO4)ccc3c(=O)n2CC2CCCO2)cc1 (stereo unspecified)	TDP1 cell noCPT inconclusive, DT40 TDP1 CPT inconclusive (no result: ELG1 DNA repair)
Cc1ccc(C)c(Nc2nc3c(S(=O)(=O)c4ccccc4)nnn3c3ccccc23)c1	TDP1 cell noCPT inconclusive
COc1ccc2[nH]c3c(c2c1)CCN1C(=O)N([C@@H](C)C(=O)NCCc2ccc(F)cc2)C(=O)[C@]31C	TDP1 cell noCPT 7.3µM, DT40 TDP1 CPT 23µM
COc1ccccc1NS(=O)(=O)c1ccc(N/N=C/C=C/c2ccccc2[N+](=O)[O-])c([N+](=O)[O-])c1	TDP1 cell noCPT inconclusive
C=CCCCCCCCCCCCC(O)CC(O)COC(C)=O (stereo unspecified)	none (no result: IL-1B inflam inh, HT1080 IDH1KD tx, ELG1 DNA repair, HT1080-NT tox)
Cn1cc(C(=O)NCc2ccc(F)cc2)c(=O)c2cc(S(=O)(=O)N3CCCCC3)ccc21	IL-1B inflam inh inconclusive, ELG1 DNA repair inconclusive, TDP1 cell noCPT 16.4µM, DT40 TDP1 CPT 23.1µM
Clc1ccc(-c2nnc(C34CC5CC(CC(C5)C3)C4)o2)cn1	TDP1 cell noCPT 29µM, DT40 TDP1 CPT inconclusive
CSc1cccc(NC(=O)c2cc3c(COC(C)=O)cnc(C)c3oc2=O)c1	none (no result: IL-1B inflam inh, HT1080 IDH1KD tx, ELG1 DNA repair, HT1080-NT tox)
ON=C1C2CC=C(c3ccccc3)C1CCC2 (stereo unspecified)	IL-1B inflam inh -58, DT40 TDP1 CPT inconclusive (no result: ELG1 DNA repair)
O=C(CN1CCN(C(=O)C2COc3ccccc3O2)CC1)Nc1ccc(F)cc1 (stereo unspecified)	none
Nc1c(Cl)cc(C2=NCCn3nc4cc(C(F)(F)F)ccc4c32)cc1Cl	IL-1B inflam inh inconclusive, ELG1 DNA repair inconclusive, TDP1 cell noCPT 20.6µM, DT40 TDP1 CPT 20.6µM
CC(=O)NCCNc1nc2c(-c3ccccc3)nnn2c2ccccc12	TDP1 cell noCPT 8.2µM, DT40 TDP1 CPT inconclusive
O=C(NCCn1cc(SCc2ccccc2Cl)c2ccccc21)c1cccs1	TDP1 cell noCPT inconclusive, DT40 TDP1 CPT 23µM (no result: IL-1B inflam inh, HT1080 IDH1KD tx, ELG1 DNA repair, HT1080-NT tox)
S=C(NCc1ccccc1)NNc1nc2ccccc2[nH]1	HT1080 IDH1KD tx inconclusive, TDP1 cell noCPT inconclusive, DT40 TDP1 CPT inconclusive
C=CCc1ccccc1OCC(O)CN1CCN(Cc2ccc3c(c2)OCO3)CC1 (stereo unspecified)	TDP1 cell noCPT inconclusive, DT40 TDP1 CPT 16.4µM!
CC(CC(=O)N1CCN(c2cccc(Cl)c2)CC1)S(=O)(=O)c1ccc2c(c1)NC(=O)CO2 (stereo unspecified)	ELG1 DNA repair inconclusive, TDP1 cell noCPT 2.31µM, DT40 TDP1 CPT 4.11µM
CCOc1ccccc1NC(=O)Cn1c(=O)n(-c2ccc(F)cc2)c(=O)c2c3c(sc21)CN(C(C)=O)CC3	none (no result: IL-1B inflam inh, HT1080 IDH1KD tx, ELG1 DNA repair, HT1080-NT tox)
Cn1cc(C(=O)CCl)c2ccccc21	IL-1B inflam inh -100, HT1080 IDH1KD tx inconclusive, HT1080-NT tox inconclusive, TDP1 cell noCPT 4.6µM, DT40 TDP1 CPT 2.3µM
N#CC(OC(=O)c1ccccc1)c1ccccc1 (stereo unspecified)	none (no result: ELG1 DNA repair)
OC(COCc1ccc2c(c1)OCO2)CN1CCCCC1 (stereo unspecified)	none
O=C(C1=C[C@H](C2CC2)C[C@H](OCCCCO)O1)N1CCN(Cc2ccc3c(c2)OCO3)CC1	DT40 TDP1 CPT inconclusive
CC(=O)Oc1ccc(Oc2ccc(-c3noc(C)n3)cc2)cc1	ELG1 DNA repair inconclusive, TDP1 cell noCPT 12µM, DT40 TDP1 CPT 21µM
CCOc1cc2sc(N3CCC(C(=O)Nc4ccccc4C(=O)OC)CC3)nc2cc1Br	none (no result: IL-1B inflam inh, HT1080 IDH1KD tx, ELG1 DNA repair, HT1080-NT tox)
CC(=O)N1CCC2(CC1)OC(=O)C(C)=C2C(=O)Nc1ccccc1C(F)(F)F	none (no result: IL-1B inflam inh, HT1080 IDH1KD tx, ELG1 DNA repair, HT1080-NT tox)
CCC(C)N(CCNC(=O)c1ccc2c(c1)NC(=O)c1ccccc1S2)C1CCCCC1 (stereo unspecified)	IL-1B inflam inh -86.4, HT1080 IDH1KD tx inconclusive, ELG1 DNA repair inconclusive, HT1080-NT tox inconclusive, TDP1 cell noCPT 2.91µM, DT40 TDP1 CPT 14.6µM
O=C(O)C1CC(C2CCCCN2)CN2CCCCC12 (stereo unspecified)	none (no result: IL-1B inflam inh, HT1080 IDH1KD tx, ELG1 DNA repair, HT1080-NT tox)
